High-throughput results as filed in PubChem.
In the library only some 6.7% were active in any assay of this set; here they are far more common.
T cruzi growth-1: T. cruzi intracellular proliferation inhibitors, primary screen, cell-based, beta-gal Tulahuen parasites, NIH3T3 host, luminescence; T. cruzi beta-gal in NIH3T3, GalScreen luminescence, 90 h; inhibition, % at 8.34 µM; 5.9% of 77,000 active; AID 624255, 2012;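 active = mean inhibition above about 93%, with at least 55% of replicates each passing it, limit read from the data, passing the limit was not always enough; inconclusive = only one of those two conditions holds; inactive = neither condition holds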
Pf Dd2 inh: P. falciparum Dd2 growth inhibitors, primary screen, SYBR Green fluorescence, single dose replicates; 72 h; active compounds read low; activity change, % at 10 µM; 2.3% of 94,000 active; in the data active = activity change below about -80%; inconclusive = no clear call, values can overlap the other calls
C diff growth: C. difficile growth inhibitors, primary screen, HTS | growth activity, negative = inhibition, % at 16 µg/mL (by protocol) | Clostridium difficile clinical isolate growth, OD600, 24 h; active compounds read low | AID 1259249, 2017 | 0.25% of 86,000 active;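 active = mean growth activity at or below -80% and every replicate also at or below -80%; inconclusive = mean at or below -80% but some replicate above -80%; inactive = mean growth activity above -80%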;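 note: 0% = DMSO wells and -100% = levofloxacin 16 µg/mL wells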
T cruzi growth-2: T. cruzi intracellular proliferation inhibitors, confirmation, cell-based, NIH3T3 host, beta-gal parasite, luminescence, cherry-pick | shares compounds with T cruzi growth-1 | T. cruzi beta-gal in NIH3T3, GalScreen luminescence, 90 h | inhibition, % at 8.35 µM | 72% of 5,600 active;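 active = mean replicate inhibition above about 95% and at least 55% of replicates individually reaching it, limit read from the data; inconclusive = only one of the two criteria is met; inactive = neither criterion is met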
T cruzi growth-3: inhibitors of intracellular T. cruzi replication, confirmation, NIH3T3 host cells, beta-gal parasites, cherry-pick, set 2; inhibition, % at 2.09 µM; shares compounds with T cruzi growth-1; 21% of 5,600 active; T. cruzi beta-gal in NIH3T3, GalScreen luminescence, 90 h;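 active = mean inhibition above about 95%, with at least 55% of replicates also reaching it, limit read from the data; inconclusive = meets just one of the two conditions; inactive = meets neither condition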;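 note: plate controls were neutral control median for no effect and positive control median for full effect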
3T3 cytotox: cytotoxicity in mouse NIH/3T3 fibroblasts, confirmation, cytotoxicity control for T. cruzi proliferation inhibitor project, cell-based, cherry-pick, single point. shares compounds with T cruzi growth-1. NIH/3T3 viability, CellTiter-Glo ATP luminescence, 90 h. cytotoxicity (signal decrease), % at 8.35 µM. 14% of 5,600 active. AID 651742, 2012;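 active = mean signal decrease across replicates above about 35% based on untreated-well scatter, with enough replicates individually passing, limit read from the data; inconclusive = no rule stated though some were filed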;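 note: 0% = median of neutral control wells and 100% = median of positive control wells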
3T3 cytotox 2: NIH/3T3 fibroblast cytotoxicity, confirmation, cytotoxicity control, cell-based, cherry-pick, single point, set 2. shares compounds with T cruzi growth-1. NIH/3T3 viability, CellTiter-Glo ATP luminescence, 90 h. inhibition, % at 24.9 µM. 56% of 5,600 active. AID 651744, 2012;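 active = mean loss of cell viability signal at or above a set limit, and enough replicates individually reaching it; inconclusive = meets only the mean limit or only the replicate share; inactive = meets neither condition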;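 note: 0% = median of neutral control wells and 100% = median of positive control wells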
Active calls of the source: *; ? = inconclusive; · = no result given; ! = not active in a repeat.

SMILES	T cruzi growth-1	Pf Dd2 inh	C diff growth	T cruzi growth-2	T cruzi growth-3	3T3 cytotox	3T3 cytotox 2
CC=Cc1ccc2n(c1=O)C[C@@H]1[C@@H](CO)[C@H](C(=O)NCCC)[C@H]2N1CC1CC1 (mixture of isomers)	101.9*	6.5	-0.7	31.0	-44.5	14.3	-15.0
COc1ccc(NC(=O)N2CCCCN3[C@H](C2)[C@H](c2ccc(C#Cc4ccccn4)cc2)[C@@H]3CO)cc1	84.5	-5.4	-1.3	·	·	·	·
COc1ccccc1S(=O)(=O)N(C)C[C@@H]1Oc2ncc(-c3ccc(C)cc3)cc2C(=O)N([C@H](C)CO)C[C@@H]1C	60.6	-47.4	0.4	·	·	·	·
O=C(CN1CCOCC1)N1CC[C@@H]2[C@H]1c1cc(-c3ccccc3)ccc1N[C@@H]2CO	?	7.5	-11.2	98.3*	14.3	-17.1	4.8
C[C@H]1CN([C@@H](C)CO)C(=O)c2cccc(NC(=O)CCCCCC(=O)Nc3ccccc3N)c2O[C@H]1CN(C)S(=O)(=O)c1ccc(Cl)cc1	100.6*	-89.9*	-6.4	106.3*	76.2	-1.7	4.6
CCCNC(=O)N1CC2(C1)[C@@H](c1ccccc1)[C@H](CO)N2C(=O)C1CC1	·	25.8	1.8	·	·	·	·
COc1ccc(C#Cc2cnc3c(c2)C(=O)N([C@@H](C)CO)C[C@@H](C)[C@H](CN(C)C(=O)Nc2cccc(OC)c2)O3)cc1	?	-1.3	-9.0	109.7*	88.8	1.8	8.9
C/C=C/c1ccc([C@H]2[C@H]3CN(S(=O)(=O)c4cccs4)CCCCN3[C@H]2CO)cc1	106.2*	5.7	81.5	105.6*	61.5	8.1	61.5*
CS(=O)(=O)N1CCCCN2[C@H](C1)[C@H](c1ccc(C3=CCCC3)cc1)[C@@H]2CO	?	24.2	0.6	60.4	25.9	19.5	8.5
CCC(=O)N(C)C[C@H]1Oc2cc(-c3cncnc3)ccc2S(=O)(=O)N([C@H](C)CO)C[C@@H]1C	21.5	18.6	-3.9	·	·	·	·
CC(C)NC(=O)Nc1ccc2c(c1)C(=O)N([C@@H](C)CO)C[C@@H](C)[C@H](CN(C)Cc1ccccc1)OCCCC[C@H](C)O2	102.0*!	-36.1	2.1	63.8	-3.3	-18.0	12.4
C[C@H](O)C#Cc1ccc2c(c1)O[C@@H](CN(C)Cc1cccnc1)[C@H](C)CN([C@@H](C)CO)S2(=O)=O	28.3	9.3	0.0	·	·	·	·
CC(C)CC#Cc1ccc2c(c1)O[C@H](CN(C)C(=O)Nc1ccccc1)[C@H](C)CN([C@H](C)CO)S2(=O)=O	125.6*	-64.7	22.8	100.4*	107.4*	-9.5	105.5*
O=C(C[C@@H]1CC[C@H]2[C@@H](COC[C@H](O)CN2Cc2ccc3c(c2)OCO3)O1)Nc1ccc(-c2ccccc2)cc1	?	-50.2	84.4	102.9*	78.0	-14.9	91.7*
CN1c2ccc(-c3ccc(F)cc3)cc2[C@@H]2[C@@H](CCN2C(=O)Cc2ccccn2)[C@H]1CO	10.1	-27.7	-10.4	·	·	·	·
Cc1ccc(S(=O)(=O)N[C@@H]2CC[C@@H](CCn3cc(C4CC4)nn3)O[C@H]2CO)cc1	·	19.2	1.2	·	·	·	·
C/C=C/c1ccc([C@@H]2[C@H](CO)N(CC3CC3)C23CN(S(=O)(=O)CC)C3)cc1	·	-36.0	15.5	·	·	·	·
Cc1cccc(-c2ccc(C3[C@@H]4CN(Cc5ccccc5)C[C@H]3N4)cc2)c1 (stereo partly drawn)	·	-11.2	-35.8	·	·	·	·
C[C@H](CO)N1C[C@H](C)[C@H](CN(C)S(=O)(=O)c2ccc(F)cc2)OCCCC[C@H](C)Oc2ccc(NC(=O)Nc3ccc(C(F)(F)F)cc3)cc2C1=O	93.2	-31.3	·	·	·	·	·
O=C(C[C@@H]1CC[C@@H]2[C@H](COC[C@@H](O)CN2S(=O)(=O)c2ccc(F)cc2)O1)NCCN1CCCCC1	51.0	1.5	·	·	·	·	·
